Laboratory results taken from PubChem BioAssay AID1159580 (chemical genetic matrix, 2015).
The whole screen tested about 5,500 compounds, of which about 2,000 (36%) were called active. About 18% were inconclusive and are not listed. No stated cut-off is given here; in the data, active means normalized growth mostly below about 0.91 (no sharp cut-off); inconclusive means no clear call, values can overlap the other calls; inactive means mostly above about 0.92. Some of the results follow.

Assay: chemical genetic growth profiling, strain panel (AID 1159580);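 further: tested at 20 µM; growth read once vehicle control cultures reached saturation at 30 °C; 1 = growth at the plate median or of vehicle wells; lower values mean less growth of the strain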
Conditions: growth OD

Measured: normalized growth

CCCCC1C(=O)N(c2ccccc2)N(c2ccc(O)cc2)C1=O (stereo not given)
inactive: S. cerevisiae deletion strains, locus YJR075W, strain HOC1, active compounds read low 0.998 | S. cerevisiae deletion strains, locus YKL009W, strain mrt4, active compounds read low 1.01 | S. cerevisiae deletion strains, locus YKL068W, active compounds read low 0.987 | S. cerevisiae deletion strains, locus YKL085W, strain MDH1 (second series), active compounds read low 0.993 | S. cerevisiae deletion strains, locus YKL085W, strain MDH1, active compounds read low 0.993 | S. cerevisiae deletion strains, locus YKL160W, strain elf1, active compounds read low 1.03 | S. cerevisiae deletion strains, locus YKL190W, strain CNB1, active compounds read low 1 | S. cerevisiae deletion strains, locus YKR001C, strain vps1, active compounds read low 0.927 | S. cerevisiae deletion strains, locus YKR026C, strain gcn3, active compounds read low 1.01 | S. cerevisiae deletion strains, locus YKR091W, strain srl3, active compounds read low 0.996 | S. cerevisiae deletion strains, locus YLL001W, strain dnm1, active compounds read low 1.02 | S. cerevisiae deletion strains, locus YLL026W, active compounds read low 1 | S. cerevisiae deletion strains, locus YLL041C, strain sdh2, active compounds read low 1 | S. cerevisiae deletion strains, locus YLR027C, strain aat2, active compounds read low 0.994 | S. cerevisiae deletion strains, locus YLR039C, strain RIC1, active compounds read low 0.963 | S. cerevisiae deletion strains, locus YLR058C, strain SHM2, active compounds read low 0.976 | S. cerevisiae deletion strains, locus YLR102C, strain apc9, active compounds read low 0.996 | S. cerevisiae deletion strains, locus YLR113W, strain HOG1, active compounds read low 0.948 | S. cerevisiae deletion strains, locus YLR221C, strain rsa3, active compounds read low 1.02 | S. cerevisiae deletion strains, locus YLR258W, strain gsy2, active compounds read low 0.998 | S. cerevisiae deletion strains, locus YLR262C, strain YPT6 (second series), active compounds read low 0.956 | S. cerevisiae deletion strains, locus YLR262C, strain YPT6, active compounds read low 0.903 | S. cerevisiae deletion strains, locus YLR268W, strain sec22, active compounds read low 1.04 | S. cerevisiae deletion strains, locus YLR320W, strain mms22, active compounds read low 1.04 | S. cerevisiae deletion strains, locus YLR330W, strain CHS5, active compounds read low 0.996 | S. cerevisiae deletion strains, locus YLR342W, strain FKS1 (second series), active compounds read low 0.99 | S. cerevisiae deletion strains, locus YLR342W, strain FKS1, active compounds read low 1.01 | S. cerevisiae deletion strains, locus YLR357W, strain rsc2, active compounds read low 1.01 | S. cerevisiae deletion strains, locus YLR370C, strain arc18, active compounds read low 1 | S. cerevisiae deletion strains, locus YLR371W, strain rom2, active compounds read low 0.971 | S. cerevisiae deletion strains, locus YLR384C, strain iki3, active compounds read low 0.997 | S. cerevisiae deletion strains, locus YLR418C, strain cdc73, active compounds read low 1 | S. cerevisiae deletion strains, locus YML016C, strain PPZ1, active compounds read low 0.991 | S. cerevisiae deletion strains, locus YML032C, strain rad52, active compounds read low 0.996 | S. cerevisiae deletion strains, locus YML120C, strain ndi1, active compounds read low 1.01 | S. cerevisiae deletion strains, locus YML124C, strain tub3, active compounds read low 0.99 | S. cerevisiae deletion strains, locus YMR058W, strain fet3, active compounds read low 1 | S. cerevisiae deletion strains, locus YMR078C, strain ctf18, active compounds read low 0.986 | S. cerevisiae deletion strains, locus YMR125W, strain sto1, active compounds read low 1 | S. cerevisiae deletion strains, locus YMR129W, active compounds read low 1.01 | S. cerevisiae deletion strains, locus YMR205C, strain PFK2, active compounds read low 1.02 | S. cerevisiae deletion strains, locus YMR223W, strain ubp8, active compounds read low 0.968 | S. cerevisiae deletion strains, locus YMR231W, strain pep5, active compounds read low 1 | S. cerevisiae deletion strains, locus YMR307W, strain GAS1, active compounds read low 0.952 | S. cerevisiae deletion strains, locus YNL067W, strain RPL9B, active compounds read low 0.999 | S. cerevisiae deletion strains, locus YNL071W, strain lat1, active compounds read low 0.997 | S. cerevisiae deletion strains, locus YNL153C, strain GIM3, active compounds read low 0.984 | S. cerevisiae deletion strains, locus YNL183C, strain NPR1, active compounds read low 0.954 | S. cerevisiae deletion strains, locus YNL209W, strain ssb2, active compounds read low 1 | S. cerevisiae deletion strains, locus YNL233W, strain BNI4, active compounds read low 0.989 | S. cerevisiae deletion strains, locus YNL248C, strain rpa49, active compounds read low 1.03 | S. cerevisiae deletion strains, locus YNL250W, strain rad50, active compounds read low 0.985 | S. cerevisiae deletion strains, locus YNL271C, strain bni1, active compounds read low 1 | S. cerevisiae deletion strains, locus YNL298W, strain CLA4, active compounds read low 0.987 | S. cerevisiae deletion strains, locus YNL307C, strain MCK1, active compounds read low 0.987 | S. cerevisiae deletion strains, locus YNL322C, strain KRE1 (second series), active compounds read low 1.02 | S. cerevisiae deletion strains, locus YNL322C, strain KRE1, active compounds read low 0.993 | S. cerevisiae deletion strains, locus YNR049C, strain mso1, active compounds read low 1.01 | S. cerevisiae deletion strains, locus YNR052C, strain pop2, active compounds read low 0.996 | S. cerevisiae deletion strains, locus YOL006C, strain TOP1, active compounds read low 0.982 | S. cerevisiae deletion strains, locus YOL012C, strain htz1 0.972 | S. cerevisiae deletion strains, locus YOL147C, strain pex11, active compounds read low 0.998 | S. cerevisiae deletion strains, locus YOR001W, strain rrp6, active compounds read low 0.989 | S. cerevisiae deletion strains, locus YOR061W, strain CKA2, active compounds read low 0.959 | S. cerevisiae deletion strains, locus YOR069W, strain VPS5, active compounds read low 1 | S. cerevisiae deletion strains, locus YOR070C, strain gyp1, active compounds read low 1.02 | S. cerevisiae deletion strains, locus YOR080W, strain dia2, active compounds read low 0.993 | S. cerevisiae deletion strains, locus YOR083W, strain WHI5, active compounds read low 1.04 | S. cerevisiae deletion strains, locus YOR106W, strain vam3, active compounds read low 1.02 | S. cerevisiae deletion strains, locus YOR136W, strain idh2, active compounds read low 0.983 | S. cerevisiae deletion strains, locus YOR144C, strain elg1, active compounds read low 0.985 | S. cerevisiae deletion strains, locus YOR184W, strain ser1, active compounds read low 0.983 | S. cerevisiae deletion strains, locus YOR231W, strain MKK1, active compounds read low 0.987 | S. cerevisiae deletion strains, locus YOR265W, strain rbl2, active compounds read low 0.996 | S. cerevisiae deletion strains, locus YOR270C, strain vph1, active compounds read low 1.03 | S. cerevisiae deletion strains, locus YOR290C, strain snf2, active compounds read low 1.02 | S. cerevisiae deletion strains, locus YOR316C, strain cot1, active compounds read low 0.989 | S. cerevisiae deletion strains, locus YPL051W, strain arl3, active compounds read low 1.01 | S. cerevisiae deletion strains, locus YPL055C, strain LGE1, active compounds read low 0.938 | S. cerevisiae deletion strains, locus YPL078C, strain atp4, active compounds read low 1.02 | S. cerevisiae deletion strains, locus YPL106C, strain sse1, active compounds read low 1.02 | S. cerevisiae deletion strains, locus YPL240C, strain hsp82, active compounds read low 1.01 | S. cerevisiae deletion strains, locus YPL241C, strain CIN2, active compounds read low 0.99 | S. cerevisiae deletion strains, locus YPL256C, strain CLN2, active compounds read low 0.953 | S. cerevisiae deletion strains, locus YPR119W, strain clb2, active compounds read low 0.982 | S. cerevisiae deletion strains, locus YPR141C, strain kar3, active compounds read low 0.972 | S. cerevisiae deletion strains, locus YPR163C, strain tif3, active compounds read low 0.986 | S. cerevisiae deletion strains, locus YPR167C, strain met16, active compounds read low 0.987 | S. cerevisiae deletion strains, strain wtn01, active compounds read low 1 | S. cerevisiae strains, strain wild type, active compounds read low 1
